# Where “and” joins values, the source holds several entries; their conditions need not be identical. Equal values may be shown once. A number with no mark means an inactive call. Records with an inconclusive call do not appear. The list shows a part of the results. Where a call stands in place of a potency, no number is given. Calls of active or inactive are those of the source. Unless noted, calls follow the shape of the dose curve; as a rule, active = well fitted curve in the direction sought with a large enough effect; inconclusive = small, poorly fitted or top-dose-only effect, or another doubt; inactive = no such curve, though single readings can be large; an effect the other way counts as inactive or inconclusive.
# What was measured:
# [1] = target: Cytochrome P450 3A4 (Homo sapiens) (UniProt P08684); test: qHTS Assay for Activators of Cytochrome P450 3A4 (AID 885); also: nearly all actives have a fitted effect of over 65% in size; also: potency is read from the fitted curve at half-maximal effect
# Chain of Cytochrome P450 3A4 (Homo sapiens) (P08684 whole entry, looked up): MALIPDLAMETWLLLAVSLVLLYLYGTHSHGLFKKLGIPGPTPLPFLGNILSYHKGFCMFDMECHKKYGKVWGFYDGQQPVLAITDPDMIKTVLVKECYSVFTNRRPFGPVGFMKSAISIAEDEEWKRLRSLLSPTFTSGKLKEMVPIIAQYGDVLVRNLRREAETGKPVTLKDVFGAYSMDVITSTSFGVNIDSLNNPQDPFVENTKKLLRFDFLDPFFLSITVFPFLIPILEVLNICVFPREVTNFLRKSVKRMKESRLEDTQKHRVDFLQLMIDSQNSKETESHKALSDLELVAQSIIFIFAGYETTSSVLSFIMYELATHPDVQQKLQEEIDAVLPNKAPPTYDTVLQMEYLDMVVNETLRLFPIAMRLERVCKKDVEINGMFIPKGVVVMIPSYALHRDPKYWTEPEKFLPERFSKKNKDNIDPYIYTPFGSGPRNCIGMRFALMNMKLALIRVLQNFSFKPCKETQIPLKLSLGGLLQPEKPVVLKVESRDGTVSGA
# In short: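 CYP3A4 activity: Luciferin-PPXE O-dealkylation, 25uM substrate, 200mM KPO4, RT throughout. Read-out is luciferase luminescence; higher values reflect activation.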
# [2] = target: Estrogen receptor (Homo sapiens) (UniProt P03372); test: qHTS assay for small molecule antagonists of estrogen receptor alpha signaling (AID 588513; active = well fitted curve in the direction sought with a large enough effect in the signal ratio, with a control signal flat, not every such curve was filed as active; the % refers to the signal ratio)
# Chain of Estrogen receptor (Homo sapiens) (P03372 whole entry, looked up): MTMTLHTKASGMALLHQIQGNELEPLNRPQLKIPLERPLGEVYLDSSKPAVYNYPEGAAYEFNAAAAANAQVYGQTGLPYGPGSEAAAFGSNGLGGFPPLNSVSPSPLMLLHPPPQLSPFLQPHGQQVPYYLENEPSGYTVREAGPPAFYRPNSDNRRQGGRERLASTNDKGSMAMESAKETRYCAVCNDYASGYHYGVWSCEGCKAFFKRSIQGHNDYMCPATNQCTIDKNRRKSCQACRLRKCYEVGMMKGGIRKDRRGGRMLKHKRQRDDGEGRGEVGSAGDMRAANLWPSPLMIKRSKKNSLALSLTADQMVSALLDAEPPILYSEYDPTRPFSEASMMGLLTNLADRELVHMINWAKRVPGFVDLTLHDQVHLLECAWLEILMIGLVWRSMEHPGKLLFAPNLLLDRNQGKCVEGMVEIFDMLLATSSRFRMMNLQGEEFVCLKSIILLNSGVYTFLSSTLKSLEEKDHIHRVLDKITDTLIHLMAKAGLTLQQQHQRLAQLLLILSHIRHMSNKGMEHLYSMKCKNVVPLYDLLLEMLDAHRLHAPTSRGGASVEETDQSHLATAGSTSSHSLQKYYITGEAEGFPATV
# In short: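 ER-alpha-UAS-bla GripTite HEK 293 cells in medium with 2% charcoal/dextran-treated FBS were preincubated 4 h at 37 C, dosed with compound (1:2 titration), stimulated with 0.5nM 17-beta-estradiol for 18 h, then read by CCF4 beta-lactamase fluorescence.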
# [3] = qHTS assay to identify small molecules that stimulate interleukin-8 (IL-8) secretion (AID 651758; active = well fitted activation curve with a large enough effect in the signal ratio; the % refers to the signal ratio; also: potency is read from the fitted curve at half-maximal effect)
# In short: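 Compounds are added to THP-1 cells (2000 per well) and left 16 hrs at 37 C. A labeled anti-IL-8 antibody pair is then added, and IL-8 secretion is measured by time-resolved FRET after 1-3 hrs at room temperature.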
# [4] = target: Androgen receptor (Homo sapiens) (UniProt P10275); test: qHTS assay for small molecule antagonists of androgen receptor signaling (AID 588516; active = well fitted curve in the direction sought with a large enough effect in the signal ratio, with a control signal flat, not every such curve was filed as active; the % refers to the signal ratio)
# Chain of Androgen receptor (Homo sapiens) (P10275 whole entry, looked up): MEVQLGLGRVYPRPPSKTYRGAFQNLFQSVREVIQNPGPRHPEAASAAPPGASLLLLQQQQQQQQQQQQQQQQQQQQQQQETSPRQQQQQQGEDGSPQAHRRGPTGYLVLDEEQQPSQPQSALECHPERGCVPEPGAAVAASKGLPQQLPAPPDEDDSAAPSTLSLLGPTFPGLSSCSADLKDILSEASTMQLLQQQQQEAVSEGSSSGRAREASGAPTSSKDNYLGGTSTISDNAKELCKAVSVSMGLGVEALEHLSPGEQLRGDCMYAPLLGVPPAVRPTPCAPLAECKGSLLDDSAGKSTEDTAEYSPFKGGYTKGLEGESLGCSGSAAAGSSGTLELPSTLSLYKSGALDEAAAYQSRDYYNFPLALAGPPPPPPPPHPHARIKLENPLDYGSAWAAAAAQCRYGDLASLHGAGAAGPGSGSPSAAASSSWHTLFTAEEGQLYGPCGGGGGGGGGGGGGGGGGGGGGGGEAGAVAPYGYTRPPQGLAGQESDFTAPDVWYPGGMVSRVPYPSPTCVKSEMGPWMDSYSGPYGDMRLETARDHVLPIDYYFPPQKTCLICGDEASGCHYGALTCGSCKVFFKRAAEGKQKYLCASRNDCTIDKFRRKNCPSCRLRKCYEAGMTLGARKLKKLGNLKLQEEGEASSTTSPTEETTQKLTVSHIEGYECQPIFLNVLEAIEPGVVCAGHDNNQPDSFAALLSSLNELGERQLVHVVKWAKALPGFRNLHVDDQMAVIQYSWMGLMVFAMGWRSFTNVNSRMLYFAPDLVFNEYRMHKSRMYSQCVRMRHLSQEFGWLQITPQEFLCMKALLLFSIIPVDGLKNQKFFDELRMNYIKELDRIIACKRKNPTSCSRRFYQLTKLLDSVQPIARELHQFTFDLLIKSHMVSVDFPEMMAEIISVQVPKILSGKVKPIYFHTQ
# In short: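 AR-UAS-bla-GripTite HEK 293 cells (2000/well, 5 h at 37 C) received compound titrations, then R1881 at 10 nM final; after 16 h at 37 C, CCF4 dye 2 h RT, beta-lactamase fluorescence read; IC50 from Hill fits.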
# [5] = target: Peroxisome proliferator-activated receptor delta (Homo sapiens) (UniProt Q03181); test: qHTS assay for small molecule antagonists of peroxisome proliferator-activated receptor delta signaling (AID 588535; active = well fitted inhibition curve with a large enough effect in the signal ratio, with a control signal flat, not every such curve was filed as active; the % refers to the signal ratio)
# Chain of Peroxisome proliferator-activated receptor delta (Homo sapiens) (Q03181 whole entry, looked up): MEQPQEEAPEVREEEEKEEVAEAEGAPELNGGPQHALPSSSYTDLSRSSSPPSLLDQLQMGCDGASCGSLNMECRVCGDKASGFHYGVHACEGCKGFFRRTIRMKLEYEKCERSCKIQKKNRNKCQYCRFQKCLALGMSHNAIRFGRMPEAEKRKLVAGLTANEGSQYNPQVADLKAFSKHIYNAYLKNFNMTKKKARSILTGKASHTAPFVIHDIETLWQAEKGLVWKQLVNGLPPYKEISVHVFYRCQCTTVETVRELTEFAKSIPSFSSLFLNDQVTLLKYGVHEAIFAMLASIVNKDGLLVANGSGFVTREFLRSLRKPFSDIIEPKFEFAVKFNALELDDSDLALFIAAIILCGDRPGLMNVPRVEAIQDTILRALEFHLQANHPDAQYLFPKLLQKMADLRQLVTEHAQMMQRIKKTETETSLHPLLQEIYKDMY
# In short: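 Fluorescence from CCF4-loaded GeneBLAzer PPAR-delta-UAS-bla HEK293T cells (2 hrs RT loading) quantified reporter inhibition after an 18 hr, 37 C compound exposure across a titration.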
# [6] = target: Endonuclease 4 (Escherichia coli (strain K12)) (UniProt P0A6C1); test: Counterscreen for APE1 Inhibitors: qHTS Assay for Inhibitors of Endonuclease IV (AID 2565)
# In short: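 Conditions: 2 nM enzyme, 50 nM TAMRA/BHQ-2 substrate, pH 7.5 Tris buffer with 2 mM MgCl2, RT. Compound preincubation 15 min; readout three fluorescence reads 60 s apart, third-minus-first.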
# [7] = target: DNA repair nuclease/redox regulator APEX1 (Homo sapiens) (UniProt P27695); test: qHTS FP-Based Assay for Inhibitors of the Human Apurinic/apyrimidinic Endonuclease 1 (APE1) (AID 2573); also: potency is read from the fitted curve at half-maximal effect
# Chain of DNA repair nuclease/redox regulator APEX1 (Homo sapiens) (P27695 whole entry, looked up): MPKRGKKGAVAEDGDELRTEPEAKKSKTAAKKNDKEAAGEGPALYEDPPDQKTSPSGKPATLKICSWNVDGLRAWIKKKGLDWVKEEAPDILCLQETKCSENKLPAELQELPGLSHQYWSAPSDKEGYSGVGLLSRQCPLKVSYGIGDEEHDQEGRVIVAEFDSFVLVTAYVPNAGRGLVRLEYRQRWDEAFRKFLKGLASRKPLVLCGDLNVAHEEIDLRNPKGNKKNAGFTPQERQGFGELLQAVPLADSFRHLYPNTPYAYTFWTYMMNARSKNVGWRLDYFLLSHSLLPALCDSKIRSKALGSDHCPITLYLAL
# [8] = target: Androgen receptor (Homo sapiens) (UniProt P10275); test: qHTS assay for small molecule agonists of androgen receptor signaling (AID 588515; active = well fitted curve in the direction sought with a large enough effect in the signal ratio, with a control signal flat; the % refers to the signal ratio); conditions: AR-UAS-bla HEK293, beta-lactamase ratio, agonist 16 h; stronger effect = higher value
# In short: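 Stimulation of an AR-responsive β-lactamase reporter in GripTite HEK293 cells was measured after 16 h compound exposure at 37 °C, via CCF4 fluorescence after 2 h RT. EC50 from Hill fits, normalized to R1881 at 30 nM.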
# [9] = target: Cytochrome P450 1A2 (Homo sapiens) (UniProt P05177); test: p450-cyp1a2 (AID 410; calls by dose curve; also: potency is read from the fitted curve at half-maximal effect)
# Chain of Cytochrome P450 1A2 (Homo sapiens) (P05177 whole entry, looked up): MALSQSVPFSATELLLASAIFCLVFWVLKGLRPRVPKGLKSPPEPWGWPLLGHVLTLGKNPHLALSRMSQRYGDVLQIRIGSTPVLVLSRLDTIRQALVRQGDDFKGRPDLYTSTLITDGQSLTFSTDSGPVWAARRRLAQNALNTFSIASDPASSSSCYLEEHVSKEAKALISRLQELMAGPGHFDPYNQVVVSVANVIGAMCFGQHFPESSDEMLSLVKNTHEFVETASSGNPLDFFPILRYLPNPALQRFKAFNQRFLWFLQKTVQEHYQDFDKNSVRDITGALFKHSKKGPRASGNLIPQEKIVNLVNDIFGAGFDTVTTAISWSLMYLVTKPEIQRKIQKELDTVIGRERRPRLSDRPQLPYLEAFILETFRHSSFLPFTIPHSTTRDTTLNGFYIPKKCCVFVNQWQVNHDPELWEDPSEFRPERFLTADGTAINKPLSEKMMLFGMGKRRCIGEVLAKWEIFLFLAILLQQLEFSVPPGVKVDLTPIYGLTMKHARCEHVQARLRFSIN
# In short: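 O-Demethylation of luciferin 6' methyl ether by human CYP1A2 is monitored as luciferase luminescence. Substrate sits at Km (100uM); enzyme is 20nM. Values are scaled to 57 uM furafylline as maximal inhibition.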
# [10] = target: Lysosomal acid glucosylceramidase (Homo sapiens) (UniProt P04062); test: Glucocerebrosidase-p2 (AID 348; in the data active = potency below about 10 µM; also: potency is read from the fitted curve at half-maximal effect); conditions: purified GBA, blue fluorogenic substrate, 40 min
# Chain of Lysosomal acid glucosylceramidase (Homo sapiens) (P04062 whole entry, looked up): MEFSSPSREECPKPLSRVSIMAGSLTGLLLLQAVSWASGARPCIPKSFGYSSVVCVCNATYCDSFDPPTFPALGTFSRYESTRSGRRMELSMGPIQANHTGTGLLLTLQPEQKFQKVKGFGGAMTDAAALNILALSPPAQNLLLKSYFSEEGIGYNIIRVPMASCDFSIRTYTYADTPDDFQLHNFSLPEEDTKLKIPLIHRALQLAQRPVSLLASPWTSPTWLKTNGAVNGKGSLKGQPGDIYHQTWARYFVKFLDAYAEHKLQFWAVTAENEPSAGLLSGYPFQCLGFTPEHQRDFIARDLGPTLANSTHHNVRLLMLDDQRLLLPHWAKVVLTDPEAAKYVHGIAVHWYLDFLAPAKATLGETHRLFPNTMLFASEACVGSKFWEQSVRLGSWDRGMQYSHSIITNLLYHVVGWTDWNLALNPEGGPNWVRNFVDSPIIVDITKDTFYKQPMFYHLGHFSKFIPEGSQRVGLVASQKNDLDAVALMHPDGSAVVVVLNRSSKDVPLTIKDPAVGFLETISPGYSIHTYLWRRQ
# In short: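 Normal human glucocerebrosidase (0.2 nM) with blue fluorogenic substrate (80 uM final) in citrate/phosphate pH 5.9 with 10mM sodium taurocholate, 0.01% tween-20; 40 min RT, NaOH/glycine stop; fluorescence Ex 365/Em 440; AC50 from a titration from 0.6 nM upwards.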
# [11] = AP1 Signaling Pathway (AID 357; active = well fitted curve in either direction with a large enough effect, not every such curve was filed as active;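 also: ME-180 reporter cells stimulated with EGF at its EC50 level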); conditions: ME-180 AP-1-bla reporter, EGF-induced, beta-lactamase ratio, 5 h; at 7.69 µM (top of the series) unless noted
# In short: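 Titration-series screen for positive or negative modulators of EC50 EGF-induced signaling in ME-180 cells carrying an AP-1-driven beta-lactamase reporter. After 5 hours at 37 degrees Celsius, CCF4 460nm/530nm emission ratio gave %Activity; AC50 values derived.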
# [12] = NFAT Signaling Pathway (AID 444; active = well fitted curve in either direction with a large enough effect, not every such curve was filed as active;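 also: carbachol stimulus at about its EC50 of 1 µM final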); conditions: Jurkat NFAT-bla M1, carbachol, beta-lactamase ratio, 5 h; at 7.69 µM (top of the series) unless noted
# In short: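 Jurkat cells with NFAT-driven β-lactamase reporter and co-expressed M1 receptor, stimulated with carbachol (final 1 uM, ~EC50), compound titration, 5 h at 37 °C. CCF4 loaded 1 h at RT; 460/530 nm ratio gave %activity and AC50.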
# [13] = Stat Signaling Pathway (AID 446; active = well fitted curve in either direction with a large enough effect, not every such curve was filed as active;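 also: ME-180 cervical cancer cells given 40 pM IL-6 alongside compound; SIE-controlled beta-lactamase reporter measured as 460/530 nm FRET emission ratio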); conditions: ME-180 (cervical carcinoma) SIE beta-lactamase reporter, IL-6 stimulated, 5 h; at 7.69 µM (top of the series) unless noted
# In short: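 Compound effects on IL-6-induced STAT reporter activity were measured in ME-180 cells. After overnight culture, cells were co-treated with 40 pM IL-6 for 5 hrs before beta-lactamase substrate loading at room temperature.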
# [14] = target: 3',5'-cyclic-AMP phosphodiesterase 4B (Homo sapiens) (UniProt Q07343); test: qHTS Assay for Inhibitors of PDE-IV (AID 607; active = well fitted activation curve with a large enough effect in the main read-out, with a control signal flat, not every such curve was filed as active)
# Chain of 3',5'-cyclic-AMP phosphodiesterase 4B (Homo sapiens) (Q07343 whole entry, looked up): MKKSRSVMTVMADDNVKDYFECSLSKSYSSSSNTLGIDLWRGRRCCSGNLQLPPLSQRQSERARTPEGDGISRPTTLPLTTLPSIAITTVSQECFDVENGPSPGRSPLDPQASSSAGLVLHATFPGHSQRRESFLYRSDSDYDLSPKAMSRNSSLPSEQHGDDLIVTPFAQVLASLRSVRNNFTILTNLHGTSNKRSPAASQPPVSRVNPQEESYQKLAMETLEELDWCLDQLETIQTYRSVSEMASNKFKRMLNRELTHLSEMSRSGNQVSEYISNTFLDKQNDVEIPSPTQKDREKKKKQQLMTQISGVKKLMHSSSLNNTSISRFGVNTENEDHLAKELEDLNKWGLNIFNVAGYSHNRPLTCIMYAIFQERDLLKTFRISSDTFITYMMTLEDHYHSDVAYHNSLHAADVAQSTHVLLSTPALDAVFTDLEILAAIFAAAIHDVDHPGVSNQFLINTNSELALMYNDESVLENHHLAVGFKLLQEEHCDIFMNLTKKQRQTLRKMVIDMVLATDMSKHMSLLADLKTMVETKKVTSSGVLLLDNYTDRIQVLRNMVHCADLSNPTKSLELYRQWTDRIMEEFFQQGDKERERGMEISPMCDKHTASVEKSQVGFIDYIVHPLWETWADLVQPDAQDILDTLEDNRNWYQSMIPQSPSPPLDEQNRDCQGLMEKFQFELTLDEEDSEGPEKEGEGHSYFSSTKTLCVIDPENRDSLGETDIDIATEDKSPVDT
# In short: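 ACTOne HEK293 cells carry a modified cAMP-gated CNG channel and express endogenous PDE4; plated 1000 cells/well, compounds up to 22.9 uM final. Membrane-potential dye fluorescence (ex 535/em 590) was read; parental cells received 10 uM forskolin + 100 uM RO 20-1724.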
# [15] = qHTS profiling for inhibitors of Plasmodium falciparum proliferation (AID 504749); also: nearly all actives have a fitted effect of over 60% in size; conditions: P. falciparum in erythrocytes, SYBR Green DNA, 72 h, at 28.7 µM (top of the series)
# In short: (§1)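 Each compound contacts P. falciparum-infected red blood cells for 72 h at 37 C; lysis buffer (Tris, EDTA, saponin, Triton X, SYBR Green I) is added and fluorescence measured next morning; values normalized to controls.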
# [16] = tested on: AS120; test: as above; conditions: P. falciparum in erythrocytes, SYBR Green DNA, 72 h; series mostly up to 28.7 µM
# In short: as §1
# [17] = tested on: CP203; test: as above; conditions: P. falciparum in erythrocytes, SYBR Green DNA, 72 h; series mostly up to 28.7 µM
# In short: as §1
# [18] = tested on: DFO2036; test: as above; conditions: P. falciparum in erythrocytes, SYBR Green DNA, 72 h; series mostly up to 28.7 µM
# In short: as §1
# [19] = tested on: W2; test: as above; conditions: P. falciparum in erythrocytes, SYBR Green DNA, 72 h; series mostly up to 28.7 µM
# In short: as §1
# [20] = target: Fructose-bisphosphate aldolase A (Oryctolagus cuniculus) (UniProt P00883); test: qHTS Assay for Inhibitors of Fructose-1,6-bisphosphate Aldolase from Giardia Lamblia: Rabbit FBPA Selectivity (AID 2794); also: nearly all actives have a fitted effect of over 60% in size
# Chain of Fructose-bisphosphate aldolase A (Oryctolagus cuniculus) (P00883 whole entry, looked up): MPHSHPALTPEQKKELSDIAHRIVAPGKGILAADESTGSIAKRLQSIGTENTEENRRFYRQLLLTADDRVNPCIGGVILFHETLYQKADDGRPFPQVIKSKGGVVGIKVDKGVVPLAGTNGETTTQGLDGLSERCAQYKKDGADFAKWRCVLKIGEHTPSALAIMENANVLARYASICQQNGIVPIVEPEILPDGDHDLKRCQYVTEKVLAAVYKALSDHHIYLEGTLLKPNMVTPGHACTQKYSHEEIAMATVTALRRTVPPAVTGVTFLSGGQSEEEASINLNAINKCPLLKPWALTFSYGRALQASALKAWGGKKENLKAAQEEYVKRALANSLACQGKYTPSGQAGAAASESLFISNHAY
# In short: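 Each compound, dosed at up to 57.5 uM final, was first mixed with coupling enzyme reagent for 10 min. Aldolase substrate and the AmpLite Red coupling system then ran 20 min at RT before a single fluorescence read.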
structure (smiles),measurement,setting,value
CN(C)c1ccc(C(=N)c2ccc(N(C)C)cc2)cc1,Potency,[1],inactive
same,outcome,[2],inactive
same,Potency,[3],66.8 µM (active)
C/C=C/C=C/C=O,outcome,[2],inactive
same,outcome,[4],inactive
same,outcome,[5],inactive
Cc1ccc(S(N)(=O)=O)cc1,outcome,[5],inactive
same,Potency,[3],inactive
Oc1ccc(O)c2c(O)cccc12,Potency,[3],75 µM (active)
CCOc1ccc2nc(N)sc2c1,outcome,[2],inactive
O=C(OCC1CO1)C1CCCCC1C(=O)OCC1CO1 (stereo not given),Potency,[3],66.8 µM (active)
O=C(O)c1ccc([N+](=O)[O-])cc1,outcome,[5],inactive
O=C(Cc1ccc(S(=O)(=O)N2CCOCC2)s1)NCCC(c1ccccc1)c1ccccc1,outcome,[6],inactive
O=c1nc2s/c(=C\c3ccco3)c(=O)n2nc1Cc1ccccc1,outcome,[6],inactive
same,Potency,[7],inactive
Cc1cc(C)c2nc(-c3ccco3)cc(C(=O)O)c2c1,outcome,[6],inactive
same,Potency,[7],inactive
Clc1nc2ccccc2nc1Cl,outcome,[2],inactive
Cc1ccc(Cc2cnc(N)s2)o1,outcome,[6],inactive
O=[N+]([O-])c1cc(N(CCO)CCO)ccc1NCCO,outcome,[2],inactive
same,activation,[8],15% and 1.64%
same,outcome,[4],inactive
same,outcome,[5],inactive
N/C(=N\OC(=O)Nc1ccccc1)c1ccno1,outcome,[6],inactive
same,Potency,[7],inactive
C/C=C1/C(=O)C[C@H]2[C@@H]3CCC4=CC(=O)CC[C@]4(C)[C@H]3CC[C@]12C,Potency,[1],1 µM (active)
Nc1ccc(-c2ccc(N)c(O)c2)cc1O,activation,[8],4.81%
Cc1ccc(-c2nc(SCC(=O)Nc3ccccc3OC(F)F)c3c(C)c(C(=O)O)sc3n2)cc1,outcome,[6],inactive
same,Potency,[7],11.2 µM (active)
O=CC(=O)c1ccccc1,outcome,[2],inactive
same,Potency,[3],inactive
Nc1ccc(N=Nc2ccccc2)c(N)c1,Potency,[1],inactive
same,outcome,[2],inactive
O=C(CN1CCN(S(=O)(=O)/C=C/c2ccccc2)CC1)NC(=O)NCc1ccco1,outcome,[6],inactive
CC[C@@H](CO)Nc1nc(NCc2ccccc2)c2ncn(C(C)C)c2n1,Potency,[9],12.6 µM (active)
N#Cc1ccccc1CN1C(=O)S/C(=C/c2cccn2-c2cccc(C(=O)O)c2)C1=O,Potency,[7],inactive
CC(C)(C)C(=O)OCc1nc(-c2ccc(O)c(O)c2)cs1,Potency,[7],inactive
C[C@@H](N)[C@@H](C)Cc1ccccc1,Potency,[10],> 11.4 µM
same,"activity change, negative = inhibition",[11],10.1%
same,Potency,[9],inactive
same,"activity change, negative = inhibition",[12],6.03%
same,"activity, negative = inhibition",[13],15.9%
same,Potency,[14],inactive
CO[C@@H](NC(N)=O)C(=O)O,Potency,[10],> 11.4 µM
same,"activity change, negative = inhibition",[11],-1%
same,"activity change, negative = inhibition",[9],-6.4% [at 2.29 µM]
same,"activity change, negative = inhibition",[12],1.38%
same,"activity, negative = inhibition",[13],8.15%
same,Potency,[14],inactive
O=C(O)c1cc(N=Nc2ccc([N+](=O)[O-])cc2)ccc1O,Potency,[10],> 11.4 µM
same,"activity change, negative = inhibition",[11],-28%
same,"activity change, negative = inhibition",[9],-15.3% [at 2.29 µM]
same,"activity change, negative = inhibition",[12],28.6%
same,"activity, negative = inhibition",[13],-2.69%
same,Potency,[14],inactive
same,outcome,[2],inactive
same,Potency,[3],inactive
NS(=O)(=O)c1cc2c(cc1Cl)N[C@H](Cc1ccccc1)NS2(=O)=O,Potency,[10],> 11.4 µM
same,"activity change, negative = inhibition",[11],-4.23%
same,Potency,[9],3.16 µM (active)
same,"activity change, negative = inhibition",[12],23.7%
same,"activity, negative = inhibition",[13],1.94%
same,Potency,[14],inactive
same,"activity, negative = inhibition",[15]; parasite line A,6.22%
same,"activity, negative = inhibition",[15]; parasite line B,-2.36%
same,Potency,[16],inactive
same,Potency,[17],inactive
same,Potency,[18],inactive
same,Potency,[19],inactive
O=C(CSc1cccc[n+]1[O-])c1ccc(-c2ccccc2)cc1,outcome,[20],inactive

# — PubChem BioAssay (NCATS)
